Experimental findings from PubChem BioAssay are described below.

Activity calls are given as the source filed them.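 The calls were made as follows: active = mean inhibition above 46.5%, the solvent-only control mean plus 3 SD; inactive = the rest.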

Sequence of Nuclear receptor coactivator 2 (Homo sapiens) (Q15596 whole entry, looked up, the tested form may be a part): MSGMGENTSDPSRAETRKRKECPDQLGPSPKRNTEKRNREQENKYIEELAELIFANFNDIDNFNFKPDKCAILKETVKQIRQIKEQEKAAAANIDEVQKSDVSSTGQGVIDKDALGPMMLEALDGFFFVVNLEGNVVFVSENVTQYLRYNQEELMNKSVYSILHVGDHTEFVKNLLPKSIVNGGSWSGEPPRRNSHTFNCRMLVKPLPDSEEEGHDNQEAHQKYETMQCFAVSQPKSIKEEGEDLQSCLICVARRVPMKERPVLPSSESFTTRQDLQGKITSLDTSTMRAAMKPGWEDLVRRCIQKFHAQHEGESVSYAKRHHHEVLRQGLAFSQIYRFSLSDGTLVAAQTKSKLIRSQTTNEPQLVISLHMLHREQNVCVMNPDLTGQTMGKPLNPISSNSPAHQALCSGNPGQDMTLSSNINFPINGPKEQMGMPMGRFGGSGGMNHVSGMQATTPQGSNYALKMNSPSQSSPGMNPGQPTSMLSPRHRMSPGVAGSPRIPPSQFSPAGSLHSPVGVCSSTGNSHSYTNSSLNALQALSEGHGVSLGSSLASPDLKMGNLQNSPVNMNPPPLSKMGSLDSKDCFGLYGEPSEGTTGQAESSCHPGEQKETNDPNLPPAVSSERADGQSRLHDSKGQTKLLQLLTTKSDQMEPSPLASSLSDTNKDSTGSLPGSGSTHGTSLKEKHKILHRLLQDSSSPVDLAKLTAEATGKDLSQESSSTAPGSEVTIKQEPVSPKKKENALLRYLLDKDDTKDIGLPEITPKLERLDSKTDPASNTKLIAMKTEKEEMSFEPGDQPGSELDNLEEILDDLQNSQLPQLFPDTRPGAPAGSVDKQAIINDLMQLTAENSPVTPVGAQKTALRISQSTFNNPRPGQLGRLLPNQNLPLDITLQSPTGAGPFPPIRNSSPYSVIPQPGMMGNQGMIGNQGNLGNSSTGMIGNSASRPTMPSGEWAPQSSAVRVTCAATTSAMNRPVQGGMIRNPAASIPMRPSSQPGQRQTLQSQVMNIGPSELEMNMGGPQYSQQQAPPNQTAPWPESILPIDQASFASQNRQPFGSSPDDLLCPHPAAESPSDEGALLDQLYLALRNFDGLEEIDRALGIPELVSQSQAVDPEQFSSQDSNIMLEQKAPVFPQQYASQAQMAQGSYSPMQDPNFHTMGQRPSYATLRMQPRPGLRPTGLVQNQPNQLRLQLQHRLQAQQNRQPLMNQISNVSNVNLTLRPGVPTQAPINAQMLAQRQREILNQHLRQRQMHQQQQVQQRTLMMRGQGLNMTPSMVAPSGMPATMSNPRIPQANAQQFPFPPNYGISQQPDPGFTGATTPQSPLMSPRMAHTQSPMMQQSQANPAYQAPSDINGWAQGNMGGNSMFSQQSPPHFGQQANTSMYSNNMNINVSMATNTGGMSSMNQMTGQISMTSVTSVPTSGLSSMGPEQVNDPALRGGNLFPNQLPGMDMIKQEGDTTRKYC

This assay has as its target Nuclear receptor coactivator 2 (Homo sapiens) (UniProt Q15596). The assay is described as follows: inhibition of GAL4-SRC2 driven luciferase expression – cell-based, luminescence, HEK293, triplicate, confirmation (AID 652008).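 Also: 0% = DMSO-treated cells and 100% = Gossypol at 36 µM.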 As to conditions: HEK293 GAL4-SRC2 luciferase reporter, at 8.9 µM, stronger effect = higher value. In general terms: In a reporter assay the amount or activity of a reporter protein is the signal.
By inhibition is commonly meant the relative decrease from the control value, in per cent. With `Nc1cccc(SC2CC(=O)N(c3ccc(Cl)cc3C(=O)c3ccccc3)C2=O)c1` (stereo not given), the inhibition was 17.3% (inactive).
Turning to `C=C1C(=O)O[C@H]2C[C@@H](C)[C@@H]3C=CC(=O)[C@@]3(C)C[C@H]12`, the inhibition is 23% (inactive).
With `CN1C(=O)C[N+]([O-])=C(c2ccccc2)c2cc(Cl)ccc21`, the inhibition is 0.34% (inactive).
For `CC(=O)O[C@H]1C[C@@H]2OC3C=C(C)CCC3(C)[C@@]1(C)[C@@]21CO1` (stereo not given in full), the inhibition was 77.9% (active).
Then `c1cncc(-c2ccc3n2Cc2cnnn2-c2ccccc2-3)c1`, with 21.8% (inactive); and `FC(F)(F)c1ccccc1N1CC1c1ccncc1` (stereo not given), with -11.4% (inactive).
In the case of `Oc1ccc(-[n+]2c(-c3ccccc3)cc(-c3ccccc3)cc2-c2ccccc2)cc1` it was 33.1% (inactive).
Take `CCOP(=O)(OCC)C1(O)C(=O)Nc2ccc(Br)cc21` (stereo not given): the inhibition is -5.26% (inactive).
`O=C(c1ccc(Cl)cc1)C1CCCN(Cc2cccc3ncccc23)C1` (stereo not given): the inhibition was -6.97% (inactive).
`COC(=O)C1=C(c2ccc(-c3ccccc3)c(F)c2)C[C@@H]2CC[C@H]1N2C(=O)NCc1ccc(F)cc1`: the inhibition is 2.93% (inactive).
`CCn1ccnc1CN1CCCC(C(=O)c2cccc(C(F)(F)F)c2)C1` (stereo not given): the inhibition is 15.9% (inactive).
As for `COC(=O)C1=C(C(=O)OC)C2c3ccccc3C1c1ccccc12`, the inhibition was 2.05% (inactive).
As to `Cc1nc2cc(-c3ccc(Cl)cc3)nn2c(C)c1CCC(=O)N1CCC2(CC1)OCCO2`, the inhibition was 70.5% (active).
With `COc1cc(CC(C)N)c(OC)cc1I` (stereo not given), the inhibition is 8.7% (inactive).
Consider `O=[N+]([O-])c1ccc(N2CCCC(C(F)(F)F)C2)c2ccncc12` (stereo not given), for which the inhibition was 34.3% (inactive).
